Compound activity from PubChem.
In the library only some 1.3% were active in any assay of this set; here they are far more common.
Sa RN4220 lethal: growth inhibition of S. aureus RN4220, primary screen, OD600; inhibition, % (no concentration beside the values); AID 1259311, 2017; 330,000 tested, 0.33% active; 16 h; in the data active = inhibition above about 85%;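 also: plate controls were untreated cells for no effect and reference antibiotic for full effect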
CCHF vOTU inh-1: CCHFV vOTU protease inhibitors, primary screen, biochemical, Pep-AMC substrate, fluorescence. Crimean-Congo hemorrhagic fever virus L polyprotein viral ovarian tumor (vOTU) protease …. inhibition, % at 11.5 µM. 370,000 tested, 0.55% active. AID 651958, 2012; also: 0% = vehicle wells with enzyme and 100% = no enzyme wells
3CLpro inhibitor: SARS-CoV 3CLpro protease inhibitors, primary screen, biochemical, quenched FRET | Replicase polyprotein 1ab (Severe acute respiratory syndrome coronavirus), P0C6X7 | recombinant SARS-CoV 3CLpro, quenched FRET peptide cleavage | inhibition, % at 6 µM | 290,000 tested, 0.14% active; in the data active = inhibition above about 12%
Mtb betalactam: beta-lactam sensitization of Mtb H37Rv, H37Rv. M. tuberculosis H37Rv growth with meropenem, percent inhibition. inhibition, % at 25 µM. 330,000 tested, 0.27% active. AID 434955, 2010; call rule not given here;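 also: growth measured after seven days incubation then overnight dye step; 0% = bacteria only wells and 100% = bacteria with antibiotic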
MazF activator: activators of E. coli MazEF toxin-antitoxin RNase, primary screen, biochemical, fluorescence, uHTS; Endoribonuclease toxin MazF (Escherichia coli (strain K12)), P0AE70; FAM/BHQ RNA-DNA oligo cleavage fluorescence, 5 h; activation, % at 20 µM; 350,000 tested, 0.32% active; AID 504720, 2011; in the data active = activation above about 50%
Target sequence (P0AE70 whole entry, looked up): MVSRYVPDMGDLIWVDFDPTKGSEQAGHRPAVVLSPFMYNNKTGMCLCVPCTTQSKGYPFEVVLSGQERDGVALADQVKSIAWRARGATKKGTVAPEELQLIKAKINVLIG
ugtP null kill: growth inhibition of ugtP-null S. aureus, primary screen, RN4220 ugtP deletion, OD600; 16 h; growth inhibition, % (test concentration not listed); 330,000 tested, 0.54% active; AID 1259309, 2017; in the data active = growth inhibition above about 68%;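 also: plate controls were untreated wells for no effect and antibiotic for full effect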
CCHF vOTU inh-2: CCHFV vOTU protease inhibitors, confirmation, biochemical, Pep-AMC substrate, fluorescence | shares compounds with CCHF vOTU inh-1 | 1,900 tested, 17% active | inhibition, % at 11.5 µM | Recombinant CCHFV vOTU
* = called active by the depositor; x = no result shown. Rule as the data show it, unless noted: active = inhibition above about 30%; inactive = the rest.

SMILES	Sa RN4220 lethal	CCHF vOTU inh-1	3CLpro inhibitor	Mtb betalactam	MazF activator	ugtP null kill	CCHF vOTU inh-2
C[C@]12CCC3c4ccc(O)cc4CCC3C1CC(O)C2O (some centres not stated)	6	x	x	x	x	-4	x
Fc1cccc(CNc2ncnc3ccc(-c4ccc5c(c4)OCO5)cc23)c1	-19	30*	x	92	-1	14	-13
C#CCOc1ccc(/C=C2/C(=O)N(c3cccc(C(=O)O)c3)N=C2C)cc1OC	x	35*	-2	13	9	x	-15
CC(C)(C)c1ccccc1NC(=O)Nc1nc(C(N)Cc2ccc(F)cc2)cs1 (configuration not stated)	x	30*	x	x	x	x	-23
Cc1n[nH]c(=S)n(N=Cc2ccccn2)c1=O	11	x	x	x	x	4	x
NC(=O)c1sc2nc(-c3cccs3)ccc2c1N	5	-21	-5	-3	-1	23	x
COC(=O)[C@]12C[C@H](CC(=O)NCc3cccc(C(F)(F)F)c3)C(=O)N(Cc3ccco3)C1=C[C@H](C(C)(C)C)O[C@@H]2C	x	32*	x	x	x	x	5
CCCCCCCCN1C(=O)[C@@H](CC(=O)NCc2ccc(C)o2)C[C@@]2(C(=O)OC)C1=C[C@H](C(C)C)O[C@@H]2C1CC1	x	30*	x	x	x	x	27
COC(=O)[C@]12C[C@H](CC(=O)NCc3cccc(C(F)(F)F)c3)C(=O)N(CCC3=CCCCC3)C1=C[C@H](C(C)C)O[C@@H]2C1CC1	x	33*	x	x	x	x	7
Cc1nc(N2CCOCC2)nc(N2CCCCC2)c1[N+](=O)[O-]	3	44*	-3	2	1	8	-9
COc1ccccc1-c1oc2ccccc2c1-c1ccccc1OC	-5	8	x	-1	0	8	x
CC(C)(C)C1C=C(C(=O)Nc2ccccc2)OC(OCCCCO)C1 (configuration not stated)	7	x	x	x	x	6	x
CC(=NNC(=S)Nc1cccc(Cl)c1)c1ccccn1	x	30*	x	x	7	x	16
COc1ccc(NCC(=O)NN=Cc2c(C)nn(Cc3ccccc3)c2Cl)cc1	-3	x	x	x	x	3	x
O=c1cc(-c2ccccc2)oc2cccc(O)c12	x	-7	x	x	10	x	x
COCc1c(C(=O)NN=Cc2ccccn2)nnn1-c1nonc1N	0	x	x	x	x	-3	x
O=C(COC(=O)c1ccc([N+](=O)[O-])s1)NCc1ccc(F)cc1	22	71*	-1	x	-1	17	77*
Cc1nnc(SCC(=O)c2ccc([N+](=O)[O-])cc2)s1	3	6	2	-1	12	-2	x
CC(OC(=O)c1cc(=O)c2ccccc2o1)C(=O)Nc1ccc(N(C)C)cc1 (configuration not stated)	-1	0	x	0	1	3	x
Cc1ccccc1-c1nc(CS(=O)(=O)CC(=O)NCCc2ccccc2)c(C)o1	-2	39*	0	-9	-3	1	-5
CC(C)(C)c1cc[n+](C2=C([O-])c3ccccc3C(=O)/C2=N\S(=O)(=O)c2cccs2)cc1	18	77*	-4	-3	6	10	70*
O=C1CN(/N=C/c2ccc([N+](=O)[O-])o2)C(=O)N1	x	29	-3	69	5	x	x
N#CC1=C(N)OC2=C(CN(Cc3ccccc3)CC2=Cc2cccnc2)C1c1cccnc1 (configuration not stated)	5	x	x	x	x	1	x
C=CC[C@@H](CC(=O)N(CCO)Cc1ccccc1)C(=O)N[C@H](COC(=O)[C@@H](CC=C)CC(=O)OC(C)(C)C)c1ccccc1	x	32*	x	10	4	x	8
COc1ccccc1C1C(=C(O)c2ccccc2)C(=O)C(=O)N1CCO (configuration not stated)	1	x	x	x	x	-1	x
SMILES	Sa RN4220 lethal	CCHF vOTU inh-1	3CLpro inhibitor	Mtb betalactam	MazF activator	ugtP null kill	CCHF vOTU inh-2
C=CCc1cccc(C=Nc2ncccc2O)c1O	5	x	x	x	x	1	x
CCN(c1ccc(OC)cc1)S(=O)(=O)c1cc(-c2cc(C)no2)ccc1OC	7	31*	3	-11	-10	-4	-18
COc1ccc(N2C(=O)[C@@H]3[C@H](C2=O)[C@H]2c4ccccc4C=CN2[C@@H]3C(=O)Nc2ccccc2)cc1	-1	9	0	-2	-71	-3	x
CCN1C(=O)[C@H]2[C@@H](c3ccc(OC)cc3)N[C@]3(CCCN(Cc4cccn4C)C3=O)[C@H]2C1=O	x	30*	x	x	6	x	-2
COc1cc(NCCCNC(C)C)c2nccc(C)c2c1	2	57*	x	x	2	1	29
O=C1NNC(c2ccccc2)=N/C1=C\c1ccccc1Cl	7	54*	2	x	-10	-15	43*
COC(=O)[C@]12C[C@H](CC(=O)NCCc3ccccc3OC)C(=O)N(Cc3ccc(Cl)cc3Cl)C1=C[C@H](C(C)(C)C)O[C@@H]2C	x	30*	x	x	x	x	13
CC(C)CC(NC(=O)c1nc[nH]c1C(=O)NCC(=O)OCc1ccccc1)C(=O)OCc1ccccc1 (configuration not stated)	9	x	x	x	x	8	x
CCOc1ccc(NC(=S)Nc2ccc3nsnc3c2)cc1	0	118*	0	98	1	-3	92*
C=C(C)C(=O)Nc1cccc(C2=NOC3(C2)CC(C(N)=O)N(C(=O)CC(c2ccccc2)c2ccccc2)C3)c1 (configuration not stated)	0	x	x	x	x	0	x
CCOc1ccc(N=Nc2c(=O)[nH]n3c(=O)cc(C)[nH]c23)cc1	23	36*	3	9	2	14	10
CC1CN=C(N(C)C)N1CCC1CCCC1 (configuration not stated)	8	x	x	x	x	6	x
CC1Cc2ccccc2N1C(=O)COC(=O)c1ccc([N+](=O)[O-])o1 (configuration not stated)	7	39*	x	100	2	8	10
O=C(Nc1ccc2nc(-c3ccccc3)[nH]c2c1)c1ccco1	-1	-3	-2	6	5	-6	x
CCCCCN(C(=O)CCc1cn(CCCCC)c2ccccc12)c1ccc(Oc2cccnc2)cc1	x	11	x	x	x	x	x
CSc1ccc(C=NN2CCN(Cc3ccccc3)CC2)cc1	3	x	x	x	x	7	x
CCOC(=O)C(O)C(O)c1cccc(C(O)C(O)C(=O)OCC)c1 (configuration not stated)	4	x	x	x	x	5	x
